TWEAK Fn14 block = blocks TWEAK-Fn14 interaction in a reporter cell assay; TWEAK-stimulated Fn14 reporter cells, luciferase luminescence, 8 h; inhibition, % at 10 µM; actives 2% (n = 360,000); AID 1159606; in the data active = inhibition above about 50%
CF NFkB inh = cystic fibrosis NF-kB activation inhibition; KKLEB NF-kB-GFP reporter, PAF-induced, GFP fluorescence overnight; inhibition, % at 5 µM; actives 0.86% (n = 360,000); AID 588850;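 active = at least 50% inhibition at 5 µM, scaled per plate between neutral and stimulator controls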;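 also: PAF is a Pseudomonas aeruginosa culture filtrate used as stimulus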
HIF-2a inh = inhibitors of HIF-2a. actives 0.72% (n = 360,000). inhibition, % at 18.8 µM. 786-0 RCC cells HIF-2a reporter, luciferase luminescence, overnight. AID 624352;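 active = inhibition of the luminescence signal of 40% or more relative to plate controls, in a single-dose primary screen at 18.75 µM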
Peg3 prom inh = Peg3 promoter activity inhibition | HeLa PEG-Prom luciferase reporter, luminescence, overnight | inhibition, % at 20 µM | actives 1.7% (n = 360,000);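 active = inhibition of at least 50% at 20 µM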
TROY NFkB inh = blocks TROY-dependent signaling in reporter cells; inhibition, % at 10 µM; actives 0.98% (n = 360,000); Q293 LMP1-TROYcd NF-kB luciferase reporter, 4 h;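 active = compounds whose plate-normalised and pattern-corrected inhibition of the luciferase reporter signal at the single screening dose is 50% or more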
KKLEB tox = CF airway cell cytotoxicity counter-screen; KKLEB CF airway cells viability, ATPlite luminescence, overnight; active compounds read low; cells stimulated with P. aeruginosa culture filtrate; activity change (cytotoxicity), % at 5 µM; actives 0.36% (n = 360,000); AID 602141;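 active = corrected activity change at or below -50% at 5 µM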
Mdm2-MdmX confirm = Mdm2/MdmX (human) interaction inhibition, confirmed. shares compounds with HIF-2a inh. SaOS-2 split-luciferase Mdm2/MdmX complementation, luminescence. inhibition, % at 8 µM. actives 99% (n = 740);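 active = mean inhibition of the luminescence signal across two replicates at or above 26 percent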
HIF-2a conf = confirmation of HIF-2a inhibitors; shares compounds with HIF-2a inh; 786-0 RCC cells, HIF-2a luciferase reporter luminescence, overnight; inhibition, % at 18.8 µM; actives 56% (n = 1,800); AID 651580;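 active = mean inhibition across four replicates of at least 40 percent at the single tested concentration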
HIF-1a cs = HIF-1a inhibition counter-screen for HIF-2a hits; MiaPaCa-2 HIF-1a luciferase reporter, desferoxamine, overnight; shares compounds with HIF-2a inh; actives 72% (n = 1,800); inhibition, % at 18.8 µM;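 active = mean inhibition of the reporter signal across four replicates at the single tested dose of 50% or more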
Each line names hits and unclear results; the compound was inactive in the other large screens (follow-up assays come after a bar, where shown). The list is not random: actives were taken first. Their share in the collection is about 3.9%.

O=C1NC(=O)N(Cc2ccc(F)cc2)C(=O)/C1=C\c1ccc([N+](=O)[O-])s1	none
C=CCOC(=O)c1ccccc1N	none
COc1ccccc1-n1c(O)c(/C=N/N2CCCCC2)c(=O)n(-c2ccccc2OC)c1=S	none
CCCCCN1C(=O)c2cc(OC)ccc2[C@@]2(C(=O)OCC)Cc3cc(OC)ccc3[C@@H]12	TWEAK Fn14 block 62, HIF-2a inh 81 (no result: CF NFkB inh, Peg3 prom inh, KKLEB tox) | HIF-2a conf 92 | HIF-1a cs 106
CC(N)C(=O)NC1C2C(=C(O)CC(O)C2O)C(=O)OC1(C)C(Cl)Cl (stereo not drawn)	TWEAK Fn14 block 96, CF NFkB inh 87, HIF-2a inh 45, Peg3 prom inh 96, TROY NFkB inh 78 | HIF-2a conf 57 | HIF-1a cs 104
CCNC(=O)N1Cc2ccccc2-n2nncc2C1	none
C#CCN1C(=O)C2(C(C#N)=C(N)OC(C)=C2C(=O)OCc2ccccc2)c2ccccc21 (stereo not drawn)	none
O=C(CN1CCCCC1)c1ccccc1Cl	none
C[CH2][Hg][S]c1ccccc1C(=O)O	TWEAK Fn14 block 92, CF NFkB inh 86, HIF-2a inh 97, Peg3 prom inh 94, KKLEB tox -89 | Mdm2-MdmX confirm 102
COC(=O)C1=C(c2ccc(C(C)=O)cc2)C[C@@H]2CC[C@H]1N2C(=O)NCCCOC(C)C	none
COc1cc2c(cc1O)C[C@H]1NCCc3cc4c(c-2c31)OCO4	HIF-2a inh 50 | HIF-2a conf inactive | HIF-1a cs 104
CCOc1ccc(-c2cc(C)[n+](CCO)c(-c3ccc(OCC)cc3)c2)cc1	none
COc1ccc(CC2NCC(O)C2OC(C)=O)cc1 (stereo not drawn)	TWEAK Fn14 block 100, CF NFkB inh 80, HIF-2a inh 82, Peg3 prom inh 108, TROY NFkB inh 88 | HIF-2a conf 85 | HIF-1a cs 105
COc1ccc(C(=O)O)cc1OC	none
CCC(C)C1NC(=O)C(NC(=O)C(CC(C)C)N(C)C(=O)C2CCCN2C(=O)C(C)O)C(C)OC(=O)C(Cc2ccc(OC)cc2)N(C)C(=O)C2CCCN2C(=O)C(CC(C)C)NC(=O)[C@H](C)C(=O)[C@H](C(C)C)OC(=O)CC1O (stereo partly drawn)	TWEAK Fn14 block 102, CF NFkB inh 94, HIF-2a inh 83, Peg3 prom inh 100, TROY NFkB inh 85, KKLEB tox -70 | HIF-2a conf 79 | HIF-1a cs 100
NC(Cc1ccc(F)cc1)c1csc(Nc2ncccn2)n1 (stereo not drawn)	none
CC(=O)c1c(O)n(-c2cccc(Cl)c2)c(=O)[nH]c1=O (tested in a mixture with another compound)	none
CC(=O)O[C@H]1[C@H]2O[C@]23[C@@H]2CC[C@]4(O)C[C@@H](O)CC[C@]4(C)C2CC[C@]3(C)[C@H]1c1ccc(=O)oc1 (stereo partly drawn)	TWEAK Fn14 block 83, CF NFkB inh 82, HIF-2a inh 76, Peg3 prom inh 101, TROY NFkB inh 56, KKLEB tox -54 | Mdm2-MdmX confirm 87 | HIF-2a conf 43 | HIF-1a cs 106
c1ccc2c(CCN3CCCCC3)c[nH]c2c1	none
CCCC[C@@H](C)C[C@@H](C)C(=O)N(C)[C@@H](CC(C)C)C(=O)N[C@H](C(=O)N(C)[C@H](C(=O)N1C[C@@H](O)C[C@H]1C(=O)N1C(=O)C=C[C@@H]1C)C(C)C)C(C)OC(C)=O (stereo partly drawn)	TWEAK Fn14 block 51, CF NFkB inh 84, HIF-2a inh 53, Peg3 prom inh 92, KKLEB tox -88 | Mdm2-MdmX confirm 100
CCC(=O)c1cn(Cc2ccccc2C#N)c2ccccc12	none

High-throughput results from PubChem BioAssay.
